In PMC7862700, “An all-to-all approach to the identification of sequence-specific readers for epigenetic DNA modifications on cytosine”:

Legend:
Test in all cases: DAPPL (digital affinity profiling via proximity ligation, sequencing); 10 mM Tris-HCl pH 7.5, 50 mM NaCl, 1 mM DTT, 4% glycerol, room temperature, 30 min; GST-TFs on glutathione beads, 16-mer random dsDNA library, 0.1% formaldehyde crosslink after washing; high values mean tight binding
Conditions in all cases: protein: recombinant; tags: N-terminal GST; dsDNA, one strand shown
ERF = target: T1, ERF (Homo sapiens, UniProt P50548 1-548)
T1 sequence: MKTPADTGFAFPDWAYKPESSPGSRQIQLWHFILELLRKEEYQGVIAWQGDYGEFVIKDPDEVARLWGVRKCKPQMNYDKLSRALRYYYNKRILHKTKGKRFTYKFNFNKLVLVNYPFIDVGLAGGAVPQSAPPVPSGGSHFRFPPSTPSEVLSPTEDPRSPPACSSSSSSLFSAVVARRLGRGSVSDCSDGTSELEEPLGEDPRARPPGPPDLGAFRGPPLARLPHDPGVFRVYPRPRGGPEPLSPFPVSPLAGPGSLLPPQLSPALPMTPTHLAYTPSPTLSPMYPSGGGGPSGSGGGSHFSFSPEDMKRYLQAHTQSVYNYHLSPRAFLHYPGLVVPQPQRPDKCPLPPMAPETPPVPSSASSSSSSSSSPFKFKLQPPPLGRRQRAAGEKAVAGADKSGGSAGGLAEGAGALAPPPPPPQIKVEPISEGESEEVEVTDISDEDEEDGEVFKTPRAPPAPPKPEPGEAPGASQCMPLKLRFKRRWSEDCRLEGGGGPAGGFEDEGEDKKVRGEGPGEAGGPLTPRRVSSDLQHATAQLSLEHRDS
Procedure, shortened: (§1)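 After expression in yeast as GST fusions, human transcription factors were bound to glutathione beads, DNA-barcoded and mixed with a tag-only sample. The pools were incubated with 200 nmole of a 16-mer random double-stranded DNA library in Tris/NaCl/DTT/glycerol buffer (30 min, room temperature), washed and crosslinked with 0.1% formaldehyde. Proximity ligation with BsaI/T4 ligase ran for 1 h at 37 °C, before PCR amplification and sequencing on an Illumina NextSeq500. Binding signal is a hexamer's read frequency for a factor divided by its frequency for the tag-only sample.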

ETV3L = target: T2, ETV3L (Homo sapiens, UniProt Q6ZN32 1-361)
T2 sequence: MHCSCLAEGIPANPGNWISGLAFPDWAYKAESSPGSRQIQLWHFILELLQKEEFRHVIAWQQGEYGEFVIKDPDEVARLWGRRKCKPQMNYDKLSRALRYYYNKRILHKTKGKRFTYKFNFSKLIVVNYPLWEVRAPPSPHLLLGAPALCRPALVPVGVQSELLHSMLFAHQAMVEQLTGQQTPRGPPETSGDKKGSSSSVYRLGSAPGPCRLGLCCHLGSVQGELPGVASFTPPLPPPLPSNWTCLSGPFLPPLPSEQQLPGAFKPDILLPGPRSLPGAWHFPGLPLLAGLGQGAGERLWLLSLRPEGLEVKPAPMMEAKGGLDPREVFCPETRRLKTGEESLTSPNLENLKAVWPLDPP
Procedure, shortened: as §1

ETS2 = target: T3, ETS2 (Homo sapiens, UniProt P15036 1-469)
T3 sequence: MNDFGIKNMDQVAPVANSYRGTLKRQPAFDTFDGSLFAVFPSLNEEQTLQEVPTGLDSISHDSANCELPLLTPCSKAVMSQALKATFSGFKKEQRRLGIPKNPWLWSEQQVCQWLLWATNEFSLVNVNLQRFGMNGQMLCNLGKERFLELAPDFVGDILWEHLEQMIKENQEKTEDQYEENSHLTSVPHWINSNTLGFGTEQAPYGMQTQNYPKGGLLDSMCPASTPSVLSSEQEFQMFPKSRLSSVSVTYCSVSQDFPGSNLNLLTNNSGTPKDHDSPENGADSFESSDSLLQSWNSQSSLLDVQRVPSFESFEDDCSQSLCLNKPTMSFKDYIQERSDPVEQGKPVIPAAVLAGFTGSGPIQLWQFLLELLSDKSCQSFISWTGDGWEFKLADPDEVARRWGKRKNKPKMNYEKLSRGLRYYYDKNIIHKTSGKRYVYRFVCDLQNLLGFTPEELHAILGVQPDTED
Procedure, shortened: as §1

SPDEF = target: T4, SPDEF (Homo sapiens, UniProt O95238 1-335)
T4 sequence: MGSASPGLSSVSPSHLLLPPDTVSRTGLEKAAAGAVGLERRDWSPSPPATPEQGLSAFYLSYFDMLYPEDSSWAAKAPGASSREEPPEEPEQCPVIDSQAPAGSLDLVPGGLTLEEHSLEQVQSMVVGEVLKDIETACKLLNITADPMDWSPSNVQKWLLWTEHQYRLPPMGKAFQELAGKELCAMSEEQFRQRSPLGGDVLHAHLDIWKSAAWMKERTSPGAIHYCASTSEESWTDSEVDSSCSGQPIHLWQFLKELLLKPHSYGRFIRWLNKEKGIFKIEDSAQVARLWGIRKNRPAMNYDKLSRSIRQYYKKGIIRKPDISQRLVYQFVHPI
Procedure, shortened: as §1

ETV7 = target: T5, ETV7 (Homo sapiens, UniProt Q9Y603 1-341)
T5 sequence: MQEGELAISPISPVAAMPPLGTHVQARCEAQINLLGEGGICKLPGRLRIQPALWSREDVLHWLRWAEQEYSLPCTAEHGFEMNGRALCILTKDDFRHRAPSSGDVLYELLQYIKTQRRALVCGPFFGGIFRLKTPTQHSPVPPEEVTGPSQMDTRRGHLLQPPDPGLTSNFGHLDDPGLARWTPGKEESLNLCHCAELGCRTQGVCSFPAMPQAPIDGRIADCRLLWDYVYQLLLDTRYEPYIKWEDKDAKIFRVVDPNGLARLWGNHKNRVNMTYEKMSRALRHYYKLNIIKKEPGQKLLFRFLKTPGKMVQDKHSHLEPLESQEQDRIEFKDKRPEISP
Procedure, shortened: as §1

ELF5 = target: T6, ELF5 (Homo sapiens, UniProt Q9UKW6-2 1-255)
T6 sequence: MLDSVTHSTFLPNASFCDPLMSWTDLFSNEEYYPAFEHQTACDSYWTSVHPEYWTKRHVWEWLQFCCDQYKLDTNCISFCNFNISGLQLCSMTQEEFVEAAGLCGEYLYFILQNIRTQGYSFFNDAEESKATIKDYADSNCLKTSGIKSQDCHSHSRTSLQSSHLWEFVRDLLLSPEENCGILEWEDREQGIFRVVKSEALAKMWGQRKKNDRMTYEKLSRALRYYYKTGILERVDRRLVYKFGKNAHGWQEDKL
Procedure, shortened: as §1

ETV3 = target: T7, ETV3 (Homo sapiens, UniProt P41162-2 1-143)
T7 sequence: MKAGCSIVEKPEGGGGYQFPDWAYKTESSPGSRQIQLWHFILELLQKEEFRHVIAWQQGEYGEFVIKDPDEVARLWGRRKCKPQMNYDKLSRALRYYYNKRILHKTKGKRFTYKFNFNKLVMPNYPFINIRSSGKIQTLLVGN
Procedure, shortened: as §1

ETV6 = ETV6 (Homo sapiens, UniProt P41212 1-452)
Sequence of ETV6 (P41212 whole entry): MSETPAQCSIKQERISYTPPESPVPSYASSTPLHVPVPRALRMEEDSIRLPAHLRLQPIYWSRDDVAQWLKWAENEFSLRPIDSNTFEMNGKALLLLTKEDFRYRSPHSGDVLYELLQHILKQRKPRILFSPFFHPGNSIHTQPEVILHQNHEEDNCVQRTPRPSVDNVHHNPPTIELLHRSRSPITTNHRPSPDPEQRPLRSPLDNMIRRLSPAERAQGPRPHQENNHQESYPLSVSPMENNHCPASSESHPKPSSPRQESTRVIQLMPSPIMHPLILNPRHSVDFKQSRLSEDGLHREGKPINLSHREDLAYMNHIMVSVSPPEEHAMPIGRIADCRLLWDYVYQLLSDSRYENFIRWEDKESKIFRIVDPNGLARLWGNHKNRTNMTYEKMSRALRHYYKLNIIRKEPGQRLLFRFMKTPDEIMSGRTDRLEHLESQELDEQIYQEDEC
Procedure, shortened: as §1

Sequence | binding signal (ERF) | binding signal (ETV3L) | binding signal (ETS2) | binding signal (SPDEF) | binding signal (ETV7) | binding signal (ELF5) | binding signal (ETV3) | binding signal (ETV6)
CACGAT | 1.29 fold enrichment (6-mer frequency, TF over GST control) | 1.23 fold enrichment (6-mer frequency, TF over GST control) | 1.24 fold enrichment (6-mer frequency, TF over GST control) | 1.26 fold enrichment (6-mer frequency, TF over GST control) | 1.32 fold enrichment (6-mer frequency, TF over GST control) | 1.17 fold enrichment (6-mer frequency, TF over GST control) | 1.29 fold enrichment (6-mer frequency, TF over GST control) | 1.27 fold enrichment (6-mer frequency, TF over GST control)
GAAAAT | 1.18 fold enrichment (6-mer frequency, TF over GST control) | 1.15 fold enrichment (6-mer frequency, TF over GST control) | 1.13 fold enrichment (6-mer frequency, TF over GST control) | 1.05 fold enrichment (6-mer frequency, TF over GST control) | 1.2 fold enrichment (6-mer frequency, TF over GST control) | 1.17 fold enrichment (6-mer frequency, TF over GST control) | 1.07 fold enrichment (6-mer frequency, TF over GST control) | 1.19 fold enrichment (6-mer frequency, TF over GST control)
ATTTAC | 1.27 fold enrichment (6-mer frequency, TF over GST control) | 1.18 fold enrichment (6-mer frequency, TF over GST control) | 1.28 fold enrichment (6-mer frequency, TF over GST control) | 1.21 fold enrichment (6-mer frequency, TF over GST control) | 1.28 fold enrichment (6-mer frequency, TF over GST control) | 1.25 fold enrichment (6-mer frequency, TF over GST control) | 1.29 fold enrichment (6-mer frequency, TF over GST control) | 1.18 fold enrichment (6-mer frequency, TF over GST control)
AATCAA | 1.17 fold enrichment (6-mer frequency, TF over GST control) | 1.24 fold enrichment (6-mer frequency, TF over GST control) | 1.18 fold enrichment (6-mer frequency, TF over GST control) | 1.11 fold enrichment (6-mer frequency, TF over GST control) | 1.16 fold enrichment (6-mer frequency, TF over GST control) | 1.16 fold enrichment (6-mer frequency, TF over GST control) | 1.2 fold enrichment (6-mer frequency, TF over GST control) | 1.2 fold enrichment (6-mer frequency, TF over GST control)
GATTTT | 1.16 fold enrichment (6-mer frequency, TF over GST control) | 1.24 fold enrichment (6-mer frequency, TF over GST control) | 1.17 fold enrichment (6-mer frequency, TF over GST control) | 1.14 fold enrichment (6-mer frequency, TF over GST control) | 1.13 fold enrichment (6-mer frequency, TF over GST control) | 1.13 fold enrichment (6-mer frequency, TF over GST control) | 1.08 fold enrichment (6-mer frequency, TF over GST control) | 1.11 fold enrichment (6-mer frequency, TF over GST control)
CTCTAG | 1.31 fold enrichment (6-mer frequency, TF over GST control) | 1.28 fold enrichment (6-mer frequency, TF over GST control) | 1.26 fold enrichment (6-mer frequency, TF over GST control) | 1.24 fold enrichment (6-mer frequency, TF over GST control) | 1.27 fold enrichment (6-mer frequency, TF over GST control) | 1.22 fold enrichment (6-mer frequency, TF over GST control) | 1.4 fold enrichment (6-mer frequency, TF over GST control) | 1.34 fold enrichment (6-mer frequency, TF over GST control)
AACAAC | 1.35 fold enrichment (6-mer frequency, TF over GST control) | 1.25 fold enrichment (6-mer frequency, TF over GST control) | 1.33 fold enrichment (6-mer frequency, TF over GST control) | 1.27 fold enrichment (6-mer frequency, TF over GST control) | 1.3 fold enrichment (6-mer frequency, TF over GST control) | 1.28 fold enrichment (6-mer frequency, TF over GST control) | 1.37 fold enrichment (6-mer frequency, TF over GST control) | 1.35 fold enrichment (6-mer frequency, TF over GST control)
ATGACT | 1.36 fold enrichment (6-mer frequency, TF over GST control) | 1.47 fold enrichment (6-mer frequency, TF over GST control) | 1.42 fold enrichment (6-mer frequency, TF over GST control) | 1.29 fold enrichment (6-mer frequency, TF over GST control) | 1.38 fold enrichment (6-mer frequency, TF over GST control) | 1.32 fold enrichment (6-mer frequency, TF over GST control) | 1.27 fold enrichment (6-mer frequency, TF over GST control) | 1.3 fold enrichment (6-mer frequency, TF over GST control)
CAATCC | 1.25 fold enrichment (6-mer frequency, TF over GST control) | 1.2 fold enrichment (6-mer frequency, TF over GST control) | 1.22 fold enrichment (6-mer frequency, TF over GST control) | 1.4 fold enrichment (6-mer frequency, TF over GST control) | 1.16 fold enrichment (6-mer frequency, TF over GST control) | 1.21 fold enrichment (6-mer frequency, TF over GST control) | 1.19 fold enrichment (6-mer frequency, TF over GST control) | 1.22 fold enrichment (6-mer frequency, TF over GST control)
TGTTCT | 1.39 fold enrichment (6-mer frequency, TF over GST control) | 1.43 fold enrichment (6-mer frequency, TF over GST control) | 1.18 fold enrichment (6-mer frequency, TF over GST control) | 1.22 fold enrichment (6-mer frequency, TF over GST control) | 1.22 fold enrichment (6-mer frequency, TF over GST control) | 1.37 fold enrichment (6-mer frequency, TF over GST control) | 1.27 fold enrichment (6-mer frequency, TF over GST control) | 1.37 fold enrichment (6-mer frequency, TF over GST control)
TTGGTG | 1.28 fold enrichment (6-mer frequency, TF over GST control) | 1.25 fold enrichment (6-mer frequency, TF over GST control) | 1.32 fold enrichment (6-mer frequency, TF over GST control) | 1.33 fold enrichment (6-mer frequency, TF over GST control) | 1.15 fold enrichment (6-mer frequency, TF over GST control) | 1.27 fold enrichment (6-mer frequency, TF over GST control) | 1.32 fold enrichment (6-mer frequency, TF over GST control) | 1.18 fold enrichment (6-mer frequency, TF over GST control)
CAAAAT | 1.33 fold enrichment (6-mer frequency, TF over GST control) | 1.19 fold enrichment (6-mer frequency, TF over GST control) | 1.2 fold enrichment (6-mer frequency, TF over GST control) | 1.1 fold enrichment (6-mer frequency, TF over GST control) | 1.28 fold enrichment (6-mer frequency, TF over GST control) | 1.13 fold enrichment (6-mer frequency, TF over GST control) | 1.12 fold enrichment (6-mer frequency, TF over GST control) | 1.26 fold enrichment (6-mer frequency, TF over GST control)
CCTTCC | 2.26 fold enrichment (6-mer frequency, TF over GST control) | 2.48 fold enrichment (6-mer frequency, TF over GST control) | 2.41 fold enrichment (6-mer frequency, TF over GST control) | 2.44 fold enrichment (6-mer frequency, TF over GST control) | 2.45 fold enrichment (6-mer frequency, TF over GST control) | 3.65 fold enrichment (6-mer frequency, TF over GST control) | 2.88 fold enrichment (6-mer frequency, TF over GST control) | 2.74 fold enrichment (6-mer frequency, TF over GST control)
AATACG | 1.23 fold enrichment (6-mer frequency, TF over GST control) | 1.23 fold enrichment (6-mer frequency, TF over GST control) | 1.28 fold enrichment (6-mer frequency, TF over GST control) | 1.24 fold enrichment (6-mer frequency, TF over GST control) | 1.12 fold enrichment (6-mer frequency, TF over GST control) | 1.27 fold enrichment (6-mer frequency, TF over GST control) | 1.19 fold enrichment (6-mer frequency, TF over GST control) | 1.26 fold enrichment (6-mer frequency, TF over GST control)
ATTCTC | 1.22 fold enrichment (6-mer frequency, TF over GST control) | 1.31 fold enrichment (6-mer frequency, TF over GST control) | 1.19 fold enrichment (6-mer frequency, TF over GST control) | 1.19 fold enrichment (6-mer frequency, TF over GST control) | 1.23 fold enrichment (6-mer frequency, TF over GST control) | 1.26 fold enrichment (6-mer frequency, TF over GST control) | 1.17 fold enrichment (6-mer frequency, TF over GST control) | 1.23 fold enrichment (6-mer frequency, TF over GST control)
